Reference: PubChem BioAssay AID1345085 (National Center for Advancing Translational Sciences (NCATS), 2018)
Inconclusive results are not listed. Activity calls are given as the source filed them. Calls come from the whole dose curve; as a rule, active = well fitted cell-killing curve with a large enough effect; inconclusive = small, poorly fitted or top-dose-only effect, or effect the other way; inactive = no such curve, though single readings can be large or run the other way.

What follows are molecules tested on CAOV3 (assay: Confirmatory qHTS for gynecologic anti-cancer compounds from libraries of approved drugs and bioactive compounds). Conditions: gynecologic cancer cell panel viability, ATPlite luminescence, 48 h; series mostly up to 57.6 µM; activity change, negative = viability loss: at the top concentration.
In short: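 Cells (1,000/well) plated 16 h, then exposed 48 h at 37 °C to 11 concentrations (1:3) from 57.5 uM to 0.977 nM. Viability by ATPlite luminescence after 15 min; IC50 derived, with HEK 293T used for selectivity index.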
% is set by controls: 0 for no effect and ±100 for the full control effect; potency is the fitted concentration of half-maximal effect.
Note: nearly all actives have a fitted effect of over 55% in size.

SMILES | activity change, negative = viability loss | Potency
CCN1CCN(C(=O)Cc2ccc(Nc3ncc(F)c(Nc4ccc(C(=O)Nc5ccccc5Cl)cc4)n3)cc2)CC1 | 1.61% (inactive) | 
C[C@]12CC[C@H]3[C@@H](CCC4=CC(=O)CC[C@@H]43)[C@@H]1CC[C@@H]2OC(=O)CCc1ccccc1 | -0.126% (inactive) | 
C/C=C(/C)C(=O)O[C@H]1C(C)=C2[C@H]([C@@H]1OC(=O)CCCCCCC)[C@@](C)(OC(C)=O)C[C@H](OC(=O)CCC)[C@@]1(O)[C@H]2OC(=O)[C@@]1(C)O |  | 9.68 µM (active)
CCNC(=O)C[C@@H]1N=C(c2ccc(Cl)cc2)c2cc(OC)ccc2-n2c(C)nnc21 |  | 1.22 µM (active)
CCC(=O)O[C@H]1CC[C@H]2[C@@H]3CCC4=CC(=O)CC[C@]4(C)[C@H]3CC[C@]12C | -7.4% (inactive) | 
C[C@H]1CCC/C=C/C2C[C@H](O)C[C@H]2[C@H](O)/C=C/C(=O)O1 (some centres undefined) |  | 0.306 µM (active)
O=C(O)Cc1ccccc1 | 5.87% (inactive) | 
CCOc1ccccc1-n1c(C(C)N2CCN(C(=O)COc3ccc(Cl)cc3)CC2)nc2ccccc2c1=O (centres undefined) | 11.5% (inactive) | 
C=C(C)[C@H]1Cc2c(ccc3c2O[C@@H]2COc4cc(OC)c(OC)cc4[C@@H]2C3=O)O1 | 14% (inactive) | 
